Reference: PubChem BioAssay

experiment: probe aWnt5a binding to arrayed compounds – biochemical, biotinylated probe, 635/667 nm fluorescence, primary screen (AID 1113); settings: small-molecule microarray, higher = more signal;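 also: score merges 667 nm fluorescence intensity with signal-to-noise per printed feature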

Going from `COCCOC(=O)N1C(=O)[C@@]2(c3cc(C#CCC(C(=O)OC)C(=O)OC)ccc31)[C@H](C(=O)N1CCN(c3ncccn3)CC1)[C@H]1C(=O)O[C@H](c3ccccc3)[C@H](c3ccccc3)N1[C@@H]2c1ccc(OCCO)cc1` to `COCCOC(=O)N1C(=O)[C@@]2(c3cc(C#CCNC(N)=O)ccc31)[C@H](c1ccc(O)cc1)N1[C@H](c3ccccc3)[C@H](c3ccccc3)OC(=O)[C@H]1[C@@H]2C(=O)Nc1nc2ccccc2s1`, the composite z-score rises from -0.0778 to -0.0242.

Going from `Cc1cc(C)c(C(O)C2C=CC3C(=O)N(c4ccccc4)C(=O)C3N2Nc2ccc(C#N)cc2)c(C)c1` (configuration not stated) to `CC(C)c1ccc(NN2C(C(O)c3c(F)cccc3Cl)C=CC3C(=O)N(c4ccccc4)C(=O)C32)cc1` (configuration not stated), the composite z-score rises from 0.0894 to 0.136.

Going from `Cc1ccc(S[C@]2(C(=O)NC3CC3)CC(=O)N(C3CCCCC3)[C@@H]2c2ccc(CO)cc2I)cc1` to `CC(C)CNC(=O)[C@@]1(c2ccc([N+](=O)[O-])cc2)CC(=O)N(CC23CC4CC(CC(C4)C2)C3)[C@@H]1c1ccc(CO)cc1I`, the composite z-score rises from -0.154 to -0.0587.

Going from `[N-]=[N+]=Nc1ccccc1[C@H]1OC(c2ccc(OCCCO)cc2)=N[C@@]1(CCS(=O)(=O)c1ccccc1)C(=O)O` to `CC(C)c1ccc(NN2C(C(O)c3cccc(O)c3)C=CC3C(=O)N(c4ccccc4)C(=O)C32)cc1` (configuration not stated), the composite z-score rises from -0.131 to -0.0583.

Going from `CC=CC(O)C1C=CC2C(=O)N(c3ccccc3)C(=O)C2N1Nc1ccc(C(C)C)cc1` (configuration not stated) to `C=C(C(=O)CC[C@H](OC(C)=O)c1ccc(OCCO)cc1)C(C)C`, the composite z-score falls from 0.0194 to -0.1.

Compared with `COc1cccc(C(=O)O[C@H]2CC[C@]3(C)C4=C(CCC3C2(C)C)[C@]2(C)CC[C@H]([C@H](C)CCCC(C)C)[C@@]2(C)CC4)c1` (some centres not stated), `O=C(CS)NCCCCCCNC(=O)[C@H]1C[C@H]2C(=O)N3CCC[C@H]3C(=O)N2[C@H]1c1cccc(OCCO)c1` is higher in composite z-score: -0.202 for the first, -0.0236 for the second.

With `CC(=O)NCCCC[C@@H]1NC(=O)[C@H]2C[C@@H](C(=O)NCCCCCC[N+](C)(C)C)[C@@H](c3cccc(OCCO)c3)N2C1=O` the composite z-score was -0.0792.

experiment: probe aShh binding to arrayed compounds – biochemical, biotinylated probe, 635/667 nm fluorescence, primary screen (AID 1114); settings: small-molecule microarray, higher = more signal;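 also: probe is biotin-labelled aShh protein from a stem cell growth factor screen; measures binding of labelled protein to compounds printed on the slide; score merges feature fluorescence at 667 nm with signal-to-noise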

First: COCCOC(=O)N1C(=O)[C@@]2(c3cc(C#CCC(C(=O)OC)C(=O)OC)ccc31)[C@H](C(=O)N1CCCCCCC1)[C@H]1C(=O)O[C@H](c3ccccc3)[C@H](c3ccccc3)N1[C@@H]2c1ccc(OCCO)cc1
Second: COCCOC(=O)N1C(=O)[C@@]2(c3cc(C#CCCO)ccc31)[C@H](c1ccc(O)cc1)N1[C@H](c3ccccc3)[C@H](c3ccccc3)OC(=O)[C@H]1[C@@H]2C(N)=O
The composite z-score of the first is higher: 1.19 for the first, 0.0611 for the second.

First: C=C(CCCC)/C(=C/C[C@H](OC(C)=O)c1ccc(CO)o1)c1cnc2ccccc2c1
Second: C=CC[C@@H](OC(=O)Nc1ccc(OC)cc1)c1ccc(O)c2ccccc12
The composite z-score of the first is higher: 0.292 for the first, -0.154 for the second.

First: [N-]=[N+]=NCc1ccccc1[C@@H]1OC(c2ccc(OCCCO)cc2)=N[C@]1(Cc1ccccc1)C(=O)N1CCCCC1
Second: [N-]=[N+]=NCc1ccccc1C[C@@]1(C(=O)NCC(O)CO)N=C(c2ccc(OCCCO)cc2)O[C@@H]1c1ccccc1CN=[N+]=[N-] (some centres not stated)
The composite z-score of the first is higher: 0.369 for the first, 0.269 for the second.

First: C=CCNC(=O)[C@@H]1[C@H]2C(=O)O[C@H](c3ccccc3)[C@H](c3ccccc3)N2[C@H](c2ccc(OCCO)cc2)[C@@]12C(=O)Nc1ccccc12
Second: C[C@]1(C(=O)NCc2ccccc2)c2ccccc2C(=O)N(Cc2ccc(OC(F)(F)F)cc2)[C@H]1c1ccc(CO)cc1
The composite z-score of the first is higher: 0.0469 for the first, -0.304 for the second.

First: O=C1OCCC=C[C@H]2OC34C=CCN(Cc5ccccc5)C(=O)[C@H]3N(CCCCCO)C(=O)[C@@H]4C12 (some centres not stated)
Second: COc1ccccc1CN1C(=O)c2ccccc2[C@@H](C(=O)NCCN2CCOCC2)[C@@H]1c1ccc(CO)cc1
The composite z-score of the first is lower: -0.154 for the first, 0.123 for the second.

Going from `CN1CCC(CCCO)=CC1c1ccc(CN2CCCC2)cc1` (configuration not stated) to `COc1ccc([Si](C)(C)[C@@H]2[C@@H](CCn3cc([C@H](O)c4ccccc4)nn3)O[C@]3(C(=O)N(Cc4ccc(N5C(=O)c6cccc7cccc5c67)cc4)c4ccccc43)[C@H]2C)cc1`, the composite z-score falls from 0.441 to -0.0904.

First: CCOC(=O)C[C@H]1[C@H](OC(=O)c2ccccc2-c2ccccc2)[C@@H](NC(=O)c2ccc3ccccc3c2)c2cc(OCCCO)ccc2N1C(=O)c1ccc2ccccc2n1
Second: N#Cc1ccc(NN2C(C(O)c3ccc([N+](=O)[O-])cc3)C=CC3C(=O)N(c4ccccc4)C(=O)C32)cc1 (configuration not stated)
The composite z-score of the first is lower: -0.214 for the first, 0.935 for the second.
